CRFR2-BP ag: agonists of human CRF-binding protein/CRF-R2 receptor complex. activation, % at 13.2 µM. HEK293 CRF-R2/CRF-BP, calcium dye fluorescence (FLIPR); percent of saturating CRF peptide response. AID 588473. 350,000 tested, 0.46% active;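 active means activation of at least 50%, plus an integration ratio under a set limit after plate pattern correction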;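 further: plate controls were neutral control wells without compound for no effect and CRF at EC100 for full effect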
ABCB6 inh MLPCN: inhibitors of human ABC transporter ABCB6; Q9NP58; K562-ABCB6 porphyrin accumulation, flow cytometry, 1 h; active compounds read low; fluorescence ratio to DMSO, % at 10 µM; 360,000 tested, 0.19% active; AID 602162;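 active means fluorescence ratio to DMSO below 75%, the collection mean minus 3 SD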;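 further: signal is porphyrin accumulated inside mitochondria; 100% equals median channel fluorescence of DMSO control wells; lower ratio means ABCB6 inhibition with less porphyrin fluorescence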
Target sequence (Q9NP58 whole entry, looked up): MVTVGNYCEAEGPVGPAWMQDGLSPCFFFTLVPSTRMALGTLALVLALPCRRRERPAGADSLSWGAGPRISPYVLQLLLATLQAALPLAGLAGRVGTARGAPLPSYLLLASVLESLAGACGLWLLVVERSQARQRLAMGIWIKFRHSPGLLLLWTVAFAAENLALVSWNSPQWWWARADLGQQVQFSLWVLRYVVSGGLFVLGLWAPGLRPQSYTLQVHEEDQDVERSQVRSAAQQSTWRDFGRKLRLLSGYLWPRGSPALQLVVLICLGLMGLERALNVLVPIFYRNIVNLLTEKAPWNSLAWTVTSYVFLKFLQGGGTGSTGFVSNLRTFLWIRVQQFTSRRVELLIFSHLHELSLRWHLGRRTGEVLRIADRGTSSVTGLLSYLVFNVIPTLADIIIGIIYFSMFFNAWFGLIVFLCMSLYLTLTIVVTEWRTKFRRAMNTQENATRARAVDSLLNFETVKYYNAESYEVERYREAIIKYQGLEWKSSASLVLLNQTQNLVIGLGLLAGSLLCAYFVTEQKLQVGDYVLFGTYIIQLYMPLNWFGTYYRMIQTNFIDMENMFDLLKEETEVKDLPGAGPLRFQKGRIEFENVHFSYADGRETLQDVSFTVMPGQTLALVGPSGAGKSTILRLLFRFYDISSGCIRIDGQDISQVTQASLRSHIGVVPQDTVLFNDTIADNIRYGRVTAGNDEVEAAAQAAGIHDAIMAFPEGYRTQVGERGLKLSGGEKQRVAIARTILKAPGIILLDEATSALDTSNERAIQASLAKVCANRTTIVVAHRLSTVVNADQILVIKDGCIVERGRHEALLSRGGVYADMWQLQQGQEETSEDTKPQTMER
CRFR2-BP antag: blocks CRF-induced signaling of the CRF-BP/CRF-R2 complex; inhibition, % at 11.8 µM; AID 588475; 350,000 tested, 0.59% active; HEK293 CRF-R2/CRF-BP, CRF-induced calcium fluorescence;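 active means inhibition of the ligand-induced calcium signal above about 50% at the single tested concentration, limit read from the data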
MEKK2 mut-MEK5: signal of MEK5 binding to mutant human MEKK2 PB1 domain. 290,000 tested, 0.35% active. percent response, % at 10 µM. bead flow cytometry, Alexa488-MEK5 binding to MEKK2 mutant; in the data active means percent response above about 24%, passing the limit was not always enough
MEKK2wt PB1 HTS: raises or lowers MEK5 binding to wildtype human MEKK2 PB1 domain; Q9Y2U5; bead flow cytometry, Alexa488-MEK5 binding to MEKK2 WT; actives lie on both sides; binding response (% of control), % at 10 µM; 290,000 tested, 1.1% active; in the data active means binding response below about 67% or above about 130%
MEKK3 PB1 HTS: MEKK3-MEK5 PB1 interaction, increase or decrease. binding response (% of control), % at 10 µM. AID 1529. bead-based flow cytometry, Alexa488-MEK5 binding to MEKK3; actives lie on both sides; 0 = blocked by unlabeled MEK5, 100 = vehicle. 290,000 tested, 1.4% active;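 active means binding response more than 3 SD above or below the average of its plate-row segment, actives on both sides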;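 further: Alexa488 bead fluorescence after subtracting the streptavidin-only scavenger bead signal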
MEKK2wt confirm: raises or lowers MEK5 binding to wildtype human MEKK2, retest | shares compounds with MEKK3 PB1 HTS | bead flow cytometry, Alexa488-MEK5 binding to MEKK2 WT; actives lie on both sides | binding response (% of control), % at 10 µM | 5,900 tested, 2.4% active; in the data active means binding response below about 16% or above about 210%; inactive means in between
MEKK2mut confirm: signal of MEK5 binding to mutant human MEKK2, retest; shares compounds with MEKK3 PB1 HTS; bead flow cytometry, Alexa488-MEK5 binding to MEKK2 mutant; percent response, % at 10 µM; 5,900 tested, 2% active; AID 1893; in the data active means percent response mostly above about 71%, no sharp cut-off; inactive means mostly below about 38%;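 further: higher means compound restores mutant binding toward wildtype level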
MEKK3-MEK5 inh: MEKK3-MEK5 PB1 inhibition, single concentration confirmation | shares compounds with MEKK3 PB1 HTS | bead flow cytometry, Alexa488-MEK5 binding to MEKK3; active compounds read low | binding response (% of control), % at 10 µM | 5,900 tested, 1.8% active | AID 1894;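 active means binding response below 72% of control, or above a set upper limit, though filed actives all read lower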;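 further: 100% = DMSO only wells and 0% = binding blocked by excess unlabeled MEK5; lower values mean stronger disruption of MEK5 binding to MEKK3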
Starred values were filed as active, the others as inactive; x = no result shown; [ ] = dose if it differs, or a comment. An excerpt weighted towards active compounds, which were near 2.9% of everything screened.

SMILES	CRFR2-BP ag	ABCB6 inh MLPCN	CRFR2-BP antag	MEKK2 mut-MEK5	MEKK2wt PB1 HTS	MEKK3 PB1 HTS	MEKK2wt confirm	MEKK2mut confirm	MEKK3-MEK5 inh
CC1(C(=O)NS(=O)(=O)c2ccccc2Cl)CCN1C(=O)CCc1ccc(Cl)cc1Cl (stereo not given)	x	97	x	x	x	x	x	x	x
CC1=CC(C)(C)n2c(O)c(N=N)c3cc(C)cc1c32	0	97	-40	1	105	141*	103	3	103
CCOC(=O)C(NC(=O)c1ccccc1)(Nc1cccc(C)n1)C(F)(F)F (stereo not given)	-4	100	5	-1	101	101	x	x	x
CCN1C(c2ccccc2)=C(c2ccccc2)S/C1=C\C=C1/SC(=S)N(C)C1=O	2	332	-4	-22	-8.0*	33*[inhibitor]	46	-44	70*
CC(OC(=O)C(C)N1C(=O)C2C3C=CC(C4CC34)C2C1=O)C(=O)c1ccccc1 (stereo not given)	-5	95	-3	1	111	145*	101	3	99
Clc1ccc(OCCN2CCCCC2)cc1Cl	-1	99	-43	1	102	104	x	x	x
O=c1[nH]c(Nc2ccccc2)cc2cc(Br)ccc12	2	102	-1	-3	92	90	x	x	x
COc1ccccc1CCc1nnc(CCC(=O)NC(C)Cc2cccnc2)o1 (stereo not given)	1	101	3	-16	55	47*[inhibitor]	101	3	105
CCCCNC(=O)CSc1nc2ccccc2c(=O)n1CCNC(C)=O	1	102	8	4	98	104	x	x	x
O=S(=O)(c1ccc(F)cc1)N1CCN(c2ncccn2)CC1	-4	104	-6	28	118	134*	108	10	109
O=C(O)c1ccc2[nH]c3c(c2c1)CSCC3	-2	109	-2	2	98	97	x	x	x
CCN(CC)CCNC(=O)CS(=O)Cc1nc(-c2ccc(Cl)cc2)oc1C (stereo not given)	-2	96	-13	-21	62	49*[inhibitor]	111	12	109
CCCCCCn1c(N2CCC(C(N)=O)CC2)nc2c1c(=O)n(C)c(=O)n2C	-4	93	-26	-21	2.0*[inhibitor]	2.0*[inhibitor]	102	4	101
Cc1ccc(NC(=O)CCn2nc(C)cc2C)cc1	-1	97	5	10	139*	142*	101	1	100
Cc1cccc(C)c1-n1nnnc1C1(C)CCC(=O)N1c1ccc(N2CCOCC2)cc1 (stereo not given)	x	100	x	x	x	x	x	x	x
CN(NC(=O)Nc1ccc(Cl)cc1)c1c(Cl)c(Cl)nn1C	1	95	-29	0	108	116	x	x	x
COC(=O)c1cc(NC(=O)c2ccc(OC)cc2)c(=O)oc1C	-1	101	-20	-3	96	101	x	x	x
COc1ccccc1C1CC(c2ccccc2)Nc2ncnn21 (stereo not given)	2	100	-49	-6	91	80*[inhibitor]	105	5	103
N#CCCCC1(CCCC#N)OCCO1	3	95	0	x	x	x	x	x	x
CCNCC(=O)N1c2ccccc2CCc2ccc(NC(=O)OC(C)C)cc21	0	95	-22	7	137*	106	127	18	106
CN(C)S(=O)(=O)N1CCN(CC(O)COc2ccc3cc(Br)ccc3c2)CC1 (stereo not given)	-1	91	-16	19	134*	107	151	27	112
O=C(C1CCCC1)N1CCCC(Nc2ccccc2)C1 (stereo not given)	-1	95	0	5	99	100	x	x	x
CSCCC(NC(=O)c1cccc([N+](=O)[O-])c1)c1nc2ccccc2[nH]1 (stereo not given)	0	98	10	-1	100	99	x	x	x
CC(C)NS(=O)(=O)c1ccc(NC(=O)C(C)Oc2ccc(C(=O)c3ccccc3)cc2)cc1 (stereo not given)	162*	92	-115	-1	100	147*	97	-9	102
O=C(CSC1=NS(=O)(=O)c2cc(Cl)ccc2N1)Nc1ccccc1F	1	95	-5	x	x	x	x	x	x
SMILES	CRFR2-BP ag	ABCB6 inh MLPCN	CRFR2-BP antag	MEKK2 mut-MEK5	MEKK2wt PB1 HTS	MEKK3 PB1 HTS	MEKK2wt confirm	MEKK2mut confirm	MEKK3-MEK5 inh
O=S(=O)(c1ccc(C(F)(F)F)cc1)N1CCCN(c2ccc(C(F)(F)F)cn2)CC1	4	101	-10	-26	46*[inhibitor]	47*[inhibitor]	104	4	107
Cc1ccc(C(=O)N/C(=C\c2ccc(Br)cc2)c2nc(=S)[nH][nH]2)cc1	-1	99	18	-10	65*[inhibitor]	97	82	-15	96
CCCCN1C(=O)CC(C(=O)O)C1c1ccc(OC)cc1 (stereo not given)	-3	100	-3	-5	91	97	x	x	x
O=C(CNc1ccccc1Cl)Nc1cc(S(=O)(=O)N2CCOCC2)ccc1Cl	0	89	-5	x	x	x	x	x	x
Cc1[nH]c2c(ccc3ccccc32)c1C1C(CCN)C1(C)C (stereo not given)	2	98	-15	37	208*	107	166	41	108
COC(=O)[C@@H]1C[C@@]2(O)[C@@H](O)[C@@H](O)[C@@H](O)C[C@H]2N1Cc1ccc(C(F)(F)F)cc1	-1	97	1	-5	89	89	x	x	x
NCC12CC3CC(C1)CC(c1ccc(Cl)cc1)(C3)C2	1	111	-23	26	155*	98	147	29	102
CCOc1ccccc1C1C(C(=O)Nc2ccccc2OC)=C(C)Nc2nnnn21 (stereo not given)	-1	99	-10	26*	111	113	101	4	100
Cc1ccccc1C(=O)Nc1cccc(NC(=S)NC(=O)c2cccs2)c1	7	99	-32	6	102	103	x	x	x
CCC(=O)Nc1cccc(C2=NOC3(C2)C[C@H](C(N)=O)N(C(=O)CC#N)C3)c1 (stereo not given in full)	-1	93	-4	-2	95	78*[inhibitor]	80	-14	79
CC(Sc1nc(-c2ccccc2)cs1)C(=O)Nc1ccc(Cl)cn1 (stereo not given)	6	97	-6	1	111	149*	110	-1	105
O=C(CN1C(=O)C(=O)N(C2CCCC2)C1=O)Nc1ccc(Cl)cc1C(F)(F)F	2	95	-12	x	x	x	x	x	x

Compound activity (PubChem BioAssay)
